In PubChem BioAssay (NCATS) one finds Potency data, which are given here for 28 molecules.

Where “and” joins values, the source holds several entries; their conditions need not be identical. Equal values may be shown once. Results filed as inconclusive are left out. Calls of active or inactive are those of the source. The call rests on the fitted dose curve; in most records, active means well fitted inhibition curve with a large enough effect; inconclusive means small, poorly fitted or top-dose-only effect; inactive means no such curve, though single readings can be large or run the other way.
Potency means the concentration at half of the fitted maximal effect.

The nature of the assay: Primary qHTS for inhibitors of nuclear receptor binding SET domain protein 2 (NSD2) in an RCH-ACV wild type WT cells (2C) (AID 1645877). Further: nearly all actives have a fitted effect of over 70% in size. Conditions: RCH-ACV (leukaemia line) NSD2 WT (2C) viability, CellTiter-Glo, 72 h; series mostly up to 44.9 µM.
Take `O=C(Nc1ccc(Cl)cc1)Nc1ccc(Cl)c(C(F)(F)F)c1`: the Potency is 2.99 µM (active).
The same measure for `NC(=O)NC1N=C([O][Al])NC1=O` (stereo not drawn): “inactive”; for `COc1ccccc1OCC1CNC(=O)O1` (stereo not drawn): “inactive”.
For `CC(=O)N(CC(O)CO)c1c(I)c(C(=O)NCCO)c(I)c(C(=O)NCC(O)CO)c1I` (stereo not drawn), the Potency result is “inactive”.
On to `CCCC(=O)O[C@]1(C(=O)CCl)[C@@H](C)C[C@H]2[C@@H]3CCC4=CC(=O)C=C[C@]4(C)[C@@]3(F)C(=O)C[C@@]21C`, for which the Potency was 0.0007 µM (active).
Take `O=C(Nc1ccc(Cl)cc1)Nc1ccc(Cl)c(Cl)c1`: the Potency is 6.68 µM (active).
To `C[C@H]1NCc2cc(-c3ccc4c(=O)c(C(=O)O)cn(C5CC5)c4c3OC(F)F)ccc21` belongs “inactive”.
The same measure for `CN=C(N)NC(=O)Nc1c(C)cccc1C`: “inactive”; for `CN1CC[C@H](c2c(O)cc(O)c3c(=O)cc(-c4ccccc4Cl)oc23)[C@H](O)C1`: 0.0106 µM (active).
As to `Cc1cc(=O)oc2cc(O[C@@H]3SC[C@@H](O)[C@H](O)[C@H]3O)ccc12`, the Potency entry was “inactive”.
Regarding `CCCCCN(CCCOC)C(=O)C(CCC(=O)O)NC(=O)c1ccc(Cl)c(Cl)c1` (stereo not drawn), the Potency result is “inactive”.
The same measure for `COc1ccc(-n2nc(CCC(=O)N(C)O)cc2-c2ccc(Cl)cc2)cc1`: 7.5 µM (active); for `CCCCCCCCCCCC[N+](C)(C)Cc1ccccc1`: 0.473 µM (active); for `CCCCCCCCCCCCCCCCCCN(C)C`: “inactive”.
With `COC(=O)C1=C(C)NC(COC(N)=O)=C(C(=O)OC(C)C)C1c1cccc(Cl)c1Cl` (stereo not drawn), the Potency was 11.9 µM (active).
For the molecule `CC(C)=CCNc1ncnc2c1ncn2[C@@H]1O[C@H](CO)[C@@H](O)[C@H]1O`, the Potency was 1.06 µM (active).
With `CC(=O)Nc1ccc(S(=O)(=O)Nc2cc(C)on2)cc1`, the Potency entry is “inactive”.
As for `Cc1cc(O)c2c(O)c3c(O)cccc3cc2c1`, the Potency entry is “inactive”.
The same measure for `CCCCC(=O)OCC(=O)[C@H]1[C@H](C)C[C@H]2[C@@H]3C[C@H](F)C4=CC(=O)C=C[C@]4(C)[C@@]3(F)[C@@H](O)C[C@@]21C`: 0.0033 µM (active).
For `Cc1nc(N)nc(N)c1-c1ccc(Cl)c(Cl)c1`, the Potency was 0.299 µM (active).
For `C=CC[N+]1([C@H]2C[C@H]3[C@@H]4CC[C@H]5C[C@H](OC(C)=O)[C@@H](N6CCCCC6)C[C@]5(C)[C@H]4CC[C@]3(C)[C@H]2OC(=O)CC)CCCCC1`, the Potency result was “inactive”.
Consider `O=C(Nc1ccc(S(=O)(=O)N2CCOCC2)cc1)c1cc(Cl)ccc1NS(=O)(=O)c1ccc(Cl)s1`, for which the Potency entry was “inactive”.
For the molecule `CC1(C)O[C@@H]2C[C@H]3[C@@H]4C[C@H](F)C5=CC(=O)C=C[C@]5(C)[C@@]4(F)[C@@H](O)C[C@]3(C)[C@]2(C(=O)CO)O1`, the Potency was 0.8 nM (active) and 5.9 nM (active).
The same measure for `CC(NCCC(c1ccccc1)c1ccccc1)c1ccccc1` (stereo not drawn): 18.8 µM (active).
As to `CCCCCOc1ccccc1/C(=C\SC)n1ccnc1`, the Potency was 13.3 µM (active).
As for `Nc1ncnc2c1ncn2Cc1c(F)cccc1Cl`, the Potency result is “inactive”.
On to `CCC(=O)O[C@]1(C(=O)COC)[C@@H](C)C[C@H]2[C@@H]3CCC4=CC(=O)C=C[C@]4(C)C3(F)[C@@H](O)C[C@@]21C` (stereo partly drawn), for which the Potency is 0.0033 µM (active).
Take `CO[C@@H]1[C@@H](OC)[C@H](C)[C@@](O)(CC(=O)O)O[C@H]1[C@H](C)[C@H]1O[C@@]2(CC[C@@](C)([C@H]3CC[C@@](C)([C@@H]4O[C@@H]([C@H]5O[C@](C)(O)[C@H](C)C[C@@H]5C)C[C@@H]4OC4C[C@H](OC)[C@@H](OC)[C@H](C)O4)O3)O2)C[C@H](O)[C@H]1C` (stereo partly drawn): the Potency was 0.531 µM (active).
